Laboratory results: PubChem BioAssay AID430 (Sanford-Burnham Center for Chemical Genomics, 2006)
Among all 63,000 compounds or so, about 1,100 (1.7%) were called active. Shown is part of a subset that was picked to be rich in actives. Entries with a potency or affinity are not part of this list. Values without a mark were called inactive. Rule as the data show it: active = cytotoxicity above about 50%; inactive = the rest.

assay: HPDE-C7 pancreatic duct cell viability loss – fluorescence, HTS (AID 430); conditions: HPDE-C7 pancreatic duct cells viability, at 10 µM, active compounds read high;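 also: cells exposed to compound for 48 hours before viability readout; 0% = vehicle and 100% = reference cytotoxic drug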

Row | Compound | cytotoxicity
1 | COc1ccc(CNC(=O)C2CC(c3cccc(OC)c3)=NO2)cc1 (stereo unspecified) | 36%
2 | CCOC(=O)CCNC(=O)CNC(=O)OCc1ccccc1 | -3.8%
3 | COc1cccc(NC(=O)N2CCN(c3ccc(C(F)(F)F)cn3)CC2)c1 | 1%
4 | COc1ccc(S(=O)(=O)Nc2nc(C(F)(F)F)cs2)cc1 | -2.3%
5 | COCCn1c(=N)c(C(=O)NCCc2ccccc2)cc2c(=O)n3cccc(C)c3nc21 | -51.7%
6 | CC(C)Oc1ccc(NC(=O)Oc2ccccc2)cc1 | 4.8%
7 | O=C(Oc1cccc(Oc2ccccc2)c1)N1CCOCC1 | -6.3%
8 | C=CCn1c(SCC(=O)NCCOC)nc2scc(-c3ccco3)c2c1=O | -6.7%
9 | O=C(c1cc2nc(-c3ccco3)cc(C(F)(F)F)n2n1)N1CCN(c2ccccc2)CC1 | -3%
10 | COCCN1C=C(C(=O)OC)C(c2ccc(OC)c(OC)c2)C(C(=O)OC)=C1 | -14.4%
11 | CSCCC(NC(=O)OC(C)(C)C)C(=O)NC(CC(C)C)C(N)=O (stereo unspecified) | -35.4%
12 | C=CCn1c(SCCC(=O)O)nc2c1c(=O)n(C)c(=O)n2C | -15.6%
13 | CS(=O)(=O)N(CC(=O)NCc1ccco1)Cc1ccc(Cl)cc1 | -9.3%
14 | Cc1nc2cc(C(=O)OCC(=O)N(CC(C)C)C3CCS(=O)(=O)C3)ccc2n1-c1ccccc1 (stereo unspecified) | -10.3%
15 | CCC1CCCCN1S(=O)(=O)c1ccc(C(=O)Nc2nnc(-c3cccs3)o2)cc1 (stereo unspecified) | 37.7%
16 | COc1cccc(C2C=C(c3ccc(Br)s3)Nc3ncnn32)c1OC (stereo unspecified) | -9.3%
17 | COc1ccc(Br)cc1S(=O)(=O)N(CC(=O)N1CCOCC1)c1ccccc1 | -5.3%
18 | CC(C)NS(=O)(=O)c1ccc(CCC(=O)O)cc1 | -5.7%
19 | COc1ccccc1C(=O)NCc1ccncc1 | -7.2%
20 | CCOC(=O)c1sc(NC(=O)CCSC)nc1C | 26.2%
21 | Fc1cccc(Cl)c1Cn1nnc(-c2ccc3c(c2)OCO3)n1 | -6.1%
22 | CCn1c(C2CC(=O)N(Cc3ccccc3)C2)nc2ccccc21 (stereo unspecified) | -14.7%
23 | O=c1[nH]c2ccccc2n1CCCN1CCN(C(c2ccccc2)c2ccccc2)CC1 | -7.2%
24 | CCc1ccccc1-n1cnc2cc(C(=O)O)ccc21 | -20.8%

Row | Compound | cytotoxicity
25 | CCc1nc(N2CCOCC2)c(C#N)c2c1CCCC2 | 7.3%
26 | O=C(Nc1cccc(NC(=O)N2CCN(c3ccccc3)CC2)c1)N1CCN(c2ccccc2)CC1 | 56.3% (active)
27 | CN(CCNC(=O)Cn1c(=O)sc2ccccc21)Cc1ccccc1 | 10.4%
28 | COc1cccc(C2CC(=O)Nc3cc4c(cc32)OCCO4)c1OC(C)C (stereo unspecified) | 27.3%
29 | O=C(Nc1ccc2c(c1)OCCO2)C1CCN(S(=O)(=O)c2ccc(Br)s2)CC1 | 6.5%
30 | COc1ccc(C2=NOC(C(=O)NCc3ccc(F)cc3)C2)cc1 (stereo unspecified) | 63.5% (active)
31 | O=C1CC(c2cccs2)c2cc3c(cc2N1)OCO3 (stereo unspecified) | 1%
32 | COc1cccc(-c2cc(C(F)(F)F)nc(N3CCN(c4ccccc4)CC3)n2)c1 | 72.4% (active)
33 | C=CCNC(=O)c1sc(=S)n(-c2ccc(C(=O)OCC)cc2)c1N | 2.1%
34 | OCC(CO)(CO)N=Cc1cc(Br)ccc1O | 8.1%
35 | COc1cccc2c1C(=O)c1c(O)c3c(c(O)c1C2=O)C[C@@](O)(C(=O)CO)C[C@@H]3O[C@H]1C[C@H](N)[C@H](O)[C@H](C)O1 | 102% (active)
36 | CCCn1c(NC(=O)c2cccc(S(=O)(=O)N3CCCC3)c2)nc2ccccc21 | 61.9% (active)
37 | Cc1cccc(-c2nnc(-c3ccccc3)o2)c1 | -3.9%
38 | OCCN(Cc1ccccc1)Cc1cccc(F)c1 | -3.2%
39 | O=c1[nH]c2ccccc2cc1-c1noc(-c2cccnc2)n1 | 6.4%
40 | COc1cccc(C(=O)Nc2ccc(-c3nc4ccccc4o3)c(O)c2)c1 | 15.3%
41 | CCC(=O)Nc1ccc(F)c(Cl)c1 | -11.3%
42 | CCOC(=O)c1ccc(N=c2sc(C(=O)OC)cc(=O)n2CCCN2CCOCC2)cc1 | -17.7%
43 | CCC(=O)Nc1c2c(nn1-c1ccc(C)cc1C)CSC2 | -2.4%
44 | CCCCCC(=O)Nc1ccc(Cl)cn1 | -14.3%
45 | COc1cccc(-c2nn3c(-c4ccco4)nnc3s2)c1 | -0.7%
46 | COc1ccc(-c2nsc3c(N4CCCC4)ncnc23)cc1 | 7.9%
47 | O=S(=O)(Nc1cccc(-c2cn3ccsc3n2)c1)c1ccc(F)cc1 | 33.8%
48 | COc1ccccc1CC(NC(C)=O)C(=O)NC1CCN(c2nnnn2-c2ccccc2)CC1 (stereo unspecified) | -2.9%

Row | Compound | cytotoxicity
49 | COc1ccc(-n2c(N)c(C(=O)NCc3ccco3)c3nc4ccccc4nc32)c(OC)c1 | 14.2%
50 | CCN(CC)S(=O)(=O)c1ccc(-c2nnc(SCC(=O)Nc3ccc4c(c3)OCO4)o2)cc1 | 3.5%
51 | O=S(=O)(c1ccc(Cl)cc1)N1CCSC1c1ccco1 (stereo unspecified) | 8.1%
52 | Cc1cc(C)c2nc(N3CCCN(C(=O)c4cnccn4)CC3)c(C#N)cc2c1 | -0.7%
53 | Cc1nc2ccccc2c(=O)n1NC(=O)c1ccc(F)cc1Cl | -0.2%
54 | CCOC(=O)CSC1=C(C#N)C(c2ccco2)C(C(=O)OCc2ccccc2)=C(C)N1 (stereo unspecified) | 58.8% (active)
55 | O=c1[nH]c2ccc(S(=O)(=O)N3CCCCC3)cc2[nH]1 | -1.4%
56 | CCOc1ccccc1NC(=O)CN(c1ccc(C)cc1)S(=O)(=O)c1c(C)n[nH]c1C | 52.3% (active)
57 | COc1ccc(S(=O)(=O)Nc2cc(C)ccc2OC)cc1C | 1.8%
58 | CC1(N2CCOCC2)CC2(O)C(=[N+]1[O-])CCc1c2no[n+]1[O-] (stereo unspecified) | 60.2% (active)
59 | CCOCCCn1c(=S)[nH]c2cc(C(=O)N3CCC(C(N)=O)CC3)ccc2c1=O | 0.3%
60 | Cc1cc(NC(=O)c2cc3n(n2)C(C(F)(F)F)CC(c2ccc(Cl)c(Cl)c2)N3)no1 (stereo unspecified) | 2.8%
61 | OC1CCCN(Cc2ccc3c(c2)Cc2ccccc2-3)C1 (stereo unspecified) | -0.6%
62 | Cc1ccc(-c2cc(C(F)F)nc(NCc3cccnc3)n2)cc1 | 28.4%
63 | COC(=O)C1=C(C)N(c2ccc(Cl)c(Cl)c2)C(=O)C1 | 84.2% (active)
64 | COc1ccc(CN2CN(C(C)C)CSC2=S)cc1 | 50.5% (active)
65 | N#CC1=C(N)C(C#N)(C#N)[C@H](c2ccoc2)[C@H]2CN(Cc3ccccc3)CC=C12 | 72% (active)
66 | CCCCNc1ncnc2c1cnn2-c1ccccc1 | 65% (active)
67 | O=c1c2c3nc4ccccc4nc3n(/N=C/c3ccco3)c2ncn1CCC1=CCCCC1 | 23%
68 | Cc1cccc(N2CCN(C(=O)c3ccc(Cl)c(S(=O)(=O)NCc4ccco4)c3)CC2)c1C | 65.8% (active)
69 | CCOc1ccc(-c2[nH]ncc2Oc2ccccc2OC)c(O)c1 | 65.8% (active)
70 | COc1ccc(OC)c(C2CC(=O)c3c([nH]c(C(=O)OCC4CCCO4)c3C)C2)c1 (stereo unspecified) | 8.2%
71 | CCOc1ccc(NC(=O)c2cccc(-n3cnnn3)c2)cc1 | 0.4%
72 | CN1CCN(c2nc(-c3ccccc3)c3cc(Cl)ccc3n2)CC1 | 4.2%

Row | Compound | cytotoxicity
73 | Cc1cccc(Nc2nc(NC(C)C)nc(Oc3ccc(=O)n(C)n3)n2)c1 | -11.3%
74 | COCC(=O)Nc1nc2n(n1)C(c1ccc(OC)cc1)CC(c1ccc(OC)cc1)N2 (stereo unspecified) | 2.7%
75 | COC(=O)c1[nH]c2c(c1C)C(=O)CC(c1cccs1)C2 (stereo unspecified) | 70.9% (active)
76 | Cc1ccc(-c2nnn(CC(=O)N(Cc3cccs3)C(C(=O)NC3CCCC3)c3ccco3)n2)o1 (stereo unspecified) | 80.5% (active)
77 | Oc1ccc2oc3c(c2c1/C=N/n1cnnc1)CCCC3 | -15.1%
78 | Cc1ccc2c(n1)sc1c(N)ncnc12 | 9.8%
79 | O=C(Cc1cccs1)NCc1ccco1 | 5.7%
80 | COc1ccc(S(=O)(=O)CCC(=O)Nc2c(C)n(C)n(-c3ccccc3)c2=O)cc1 | -10.2%
81 | COCCOC(=O)c1[nH]c2c(c1C)C(=O)CC(c1ccc(F)cc1)C2 (stereo unspecified) | 4.9%
82 | COc1ccc2noc3c2c1C(=O)c1ccccc1-3 | 45.8%
83 | CCCCn1c(=O)[nH]c(=O)c2c1nc(-c1ccc(C#N)cc1)n2C1CCCC1 | -7%
84 | O=C(CSc1nc2ccccc2o1)Nc1ccccc1 | -13.9%
85 | Cc1cc2n(n1)C(c1ccccc1)Nc1ccccc1-2 (stereo unspecified) | -1.8%
86 | Cc1nc(Nc2ccc(F)cc2)[nH]c(=O)c1CCC(C)C | 62.1% (active)
87 | CCN(CCN(C)C)C(=O)Cn1ncc2c1-c1cc(C)ccc1OC2 | -7.1%
88 | CCCn1c(=O)c(C(=O)Nc2cnccn2)c(O)c2ccccc21 | -11.9%
89 | CCOC(=O)c1c(C2CCN(C(=O)OCC)CC2)nc2ccccn12 | 0%
90 | CCN1C(=O)c2cccc3c(NC(=O)c4ccc(S(=O)(=O)N(C)C)cc4)ccc1c23 | -24.8%
91 | Clc1ccc(OCc2nc(-c3ccncc3)no2)c(Cl)c1 | -6.9%
92 | Cc1ccc(C)c(C(=O)CSc2n[nH]c(C(C)C)n2)c1 | -7.1%
93 | COc1cc(OC)cc(-c2nnc(SCC(=O)N3c4ccccc4Sc4ccccc43)o2)c1 | -10.6%
94 | Cc1nnc(C)n1/N=C/c1cc(Br)cc(Br)c1O | 79.9% (active)
95 | CCc1nnc(NC(=O)c2cccc(OC)c2)s1 | -1.7%
96 | Cc1nn(-c2ccccc2)c(OC(=O)c2cccs2)c1S(=O)(=O)c1ccccc1 | -5.8%
